What follows are sequences tested against C3orf64 (assay: pooled miR-30 sensor sort-seq; sequence = guide strand). Details: shRNA.

| Sequence | sensor-assay potency score (higher = more potent) |
| --- | --- |
| TTAGCATCTTCTATAGGTCTGA | 0.396 |
| TATATGGACAAAGAGAGTCTTT | -0.594 |
| TATAGGTCTGAAGTTGAGCTGA | 0.14 |
| TTCATCTTCACAGTTGTACAGT | 0.304 |
| TATAGCTTTGTAGCTCAGCAAA | -1.7 |
| TTAGTTGATCTAAAAACCCAAG | -1.13 |
| TAAACAAGTTGGAACACTCTGG | 0.509 |

These sequences were tested against C4orf27 in the same assay as above. Details: shRNA.

| Sequence | sensor-assay potency score (higher = more potent) |
| --- | --- |
| TATAATGATTTTCTACTTCTTT | -0.484 |
| TTATCTACTGGAACAACCAAGC | -0.86 |
| TTCTCTTGAGGTCAGCATCTGT | -0.164 |
| TAATGGTCTGGAACTCAGGAGG | -0.721 |
| TTCATCATTAGCAAACTGCACA | -0.513 |
| TATGTTCTCTTGACTTCTGTTT | -0.298 |
| TTATACAATTTTTCTTTGCTTC | -0.21 |
| TTTATCTACTGGAACAACCAAG | -0.789 |
| TCTACTGGAACAACCAAGCCTG | -0.00895 |
| TTAGTCTCTCCTCATCACTTGC | -0.932 |
| TATTTCTCTAAGTTTTTTCGTC | -0.0754 |
| TTCTTTTCGAAGGTCACTGGAG | -0.538 |

Reference: the OligoGym collection
